The results in this text go back to PubChem BioAssay (Tox21).

Records with an inconclusive call do not appear. Unmarked numbers belong to inactive results. Activity calls are given as the source filed them. The call rests on the fitted dose curve.
On the % scale 0 is the no-effect control and ±100 the full control effect; potency means the concentration at half of the fitted maximal effect.

The assay in a line: Nuclear factor erythroid 2-related factor 2/antioxidant responsive element (Nrf2/ARE) small molecule agonists: luciferase reporter gene qHTS assay in human keratinocytes (AID 1919969). Further: nearly all actives have a fitted effect of over 35% in size. Particulars: KeratinoSens HaCaT ARE-luciferase, luminescence, 24 h; series mostly up to 92.4 µM; activity, positive = activation: at the top concentration. The text has this: National Center for Advancing Translational Sciences [NCATS]
Division of Preclinical Innovation [DPI]
U.S. Environmental Protection Agency [EPA]
National Institutes of Environmental Health Sciences [NIEHS]
National Toxicology Program [NTP]
U.S. Food and Drug Administration [FDA]
Oxidative stress has been implicated in the pathogenesis of a variety of diseases ranging from cancer to neurodegeneration. The antioxidant response element (ARE) signaling pathway plays an important role in the amelioration of oxidative stress. The KeratinoSens (Givaudan, Switzerland) is an in vitro test method which quantifies luciferase induction as a measure of activation of Keap1-Nrf2-antioxidationt/electrophile response element (ARE) dependant pathway in HaCaT human keratinocytes stably transfected with a selectable plasmid. The KeratinoSens assay is a cell-based assay with a reporter cell line to detect potential skin sensitizers by their ability to induce the Nrf2/ARE-response. The activation of the report gene under culture conditions can be detected by ONE-Glo Luciferase Assay System (Promega, Madison, WI). This cell line has been used to screen the Tox21 10K compound library to identify agonists that induce oxidative stress. The cytotoxicity of the Tox21 compound library against the KS-ARE cell line was tested in parallel by measuring the cell viability using CellTiter- Fluor assay system (Promega, Madison, WI) in the same wells.
HaCaT derived cell line KeratinoSens were dispensed at 1,500 cells/5uL/well in 1536-well white wall/solid bottom plates using a Multidrop Combi (ThermoFisher Scientific, Waltham, MA) dispenser. After the assay plates were incubated at 37 C/5% CO2 for 5 h, 23 nL of compounds dissolved in DMSO, positive controls or DMSO only was transferred to the assay plate by a pintool workstation (Kalypsys, San Diego, CA). The plates were incubated at 37 C/5% CO2 for 23 h, followed by addition of 1uL/well of CellTiter-Fluor reagent into the assay plates using a Flying Reagent Dispenser (Aurora Discovery, San Diego, CA) for cell viability readout that measures cytotoxicity. After 1 h incubation at 37 C/5% CO2 the fluorescence intensity was measured using a ViewLux (PerkinElmer, Shelton, CT) plate reader. Then 4uL/well of One-Glo were added using a Flying Reagent Dispenser. After the plates were incubated at room temperature for 30 min, the luminescence intensity in the assay plates was measured using ViewLux plate reader.
In the case of `O=C1C(=O)c2ccccc2C(O)=C1C1CCC(c2ccc(Cl)cc2)CC1` (stereo not given), the Potency is 13.3 µM (active). For the compound `CCO[Si](CCCCl)(OCC)OCC`, the “activity, positive = activation” value is -15%. Same read-out and setting: then `C=C(C)C1CC=C(C)C(O)C1` (stereo not given), with -4.3%. On the same count and under the same terms, then `CCC(CO)(CO)COCC(CC)(CO)CO`, with -0.367%.

Take `CC(=O)c1cnccn1`: the “activity, positive = activation” value is 3.64%. In the case of `CCOC(=O)C1=C(C)NC(C)=C(C(=O)OC)C1c1cccc([N+](=O)[O-])c1` (stereo not given), the “activity, positive = activation” value was -7.15% [at 42.5 µM]. Still for that read-out and setting: then `CCCCOC(=O)C(C)Oc1ccc(Oc2ccc(C(F)(F)F)cn2)cc1` (stereo not given), with -12.2%. The same measure, in the same setting: as for `COc1ccc(/C(C)=C/C(=O)O)c(OC)c1`, the figure is -0.0029% [at 42.5 µM]; as for `CC(=O)C1C(=O)C=C(C)OC1=O` (stereo not given), 14.8%.

`COc1ccc(C(=O)c2ccc(OC)cc2O)c(O)c1`: the Potency is 69.1 µM (active). `C=C(C)C1CCC(C)CC1O` (stereo not given): the “activity, positive = activation” value is -6.25%. Turning to `Cc1[nH]c(=O)c(C#N)cc1-c1ccc2nccn2c1`, the “activity, positive = activation” value was -5.52% [at 42.5 µM].

In the case of `CNC(=O)N(c1ccccc1)c1ccccc1`, the “activity, positive = activation” value is -3.64%. The same measure, in the same setting: then `COCCOCCOCCOC`, with -15.5%; and `CC1(C)OC[C@@H](COC(=O)CCc2ccc(OC[C@@H](O)CNCCNC(=O)N3CCOCC3)cc2)O1`, with 2.17% [at 42.5 µM]. Still for that read-out and setting: as for `C#Cc1ccc(-c2ccccc2F)cc1`, the figure is 3.25% [at 42.5 µM]; as for `CC1=C(CC=O)C(C)(C)CCC1`, -2.38%.

`COc1cc2c(cc1OC)-c1cc3ccc(OC)c(OC)c3c[n+]1CC2`: the “activity, positive = activation” value was -2.17%. Still for that read-out and setting: then `CC(C)NCC(O)c1ccc(NS(C)(=O)=O)cc1` (stereo not given), with -20.3%; and `CCCCCCCCCCCCC`, with -14.4%; and `Cc1cccc(Oc2ccccc2)c1`, with 14.8%.

Regarding `COc1cc(-c2nc(NC(=O)c3cc4cc(C)cc(C)c4n3CC(=O)O)sc2CCC2CCCCC2)c(OC)cc1Cl`, the Potency was 12.5 µM (active). On to `C#CCN[C@@H]1CCc2ccccc21`, for which the “activity, positive = activation” value is -0.0553% [at 42.5 µM]. On the same count and under the same terms, then `O=C(O)Cc1cn(-c2ccccc2)nc1-c1ccc(Cl)cc1`, with -7.14% [at 42.5 µM]; and `COc1cc(C(=O)OC(COCCC(C)C)CN2CCOCC2)cc(OC)c1OC` (stereo not given), with -3.25% [at 42.5 µM]; and `OC1(c2ccc(Cl)c(C(F)(F)F)c2)CCN(CCCC(c2ccc(F)cc2)c2ccc(F)cc2)CC1`, with -39.3% [at 42.5 µM]. The same measure, in the same setting: then `O=Cc1ccc(F)c(Br)c1`, with 1.54%. On the same count and under the same terms, then `CCC(C)CCCC(C)(C)O` (stereo not given), with 22.2%. On to `CCOC(=O)Oc1ccc(CCNC(=O)[C@H](CCSC)NC(C)=O)cc1OC(=O)OCC`, for which the “activity, positive = activation” value is 15.5% [at 42.5 µM].

`CCCCCCCCN(C)CCCCCCCC`: the “activity, positive = activation” value was -1.22%.

Consider `CCC(=O)CC(C)CC` (stereo not given), for which the activity, positive = activation was -3.45% [at 0.349 µM].

For `C/C=C(\C)C(=O)OCCc1ccccc1`, the “activity, positive = activation” value is 23.6%. Same read-out and setting: then `CCOC(=O)Cn1cccc1-c1nc(-c2ccc(OC)cc2)c(-c2ccc(OC)cc2)s1`, with 16% [at 42.5 µM]. Same read-out and setting: then `C=C(C)c1cccc(C(C)(C)N=C=O)c1`, with -8.22%; and `CCCCCCCCCCCBr`, with 2.39% [at 42.5 µM]. Still for that read-out and setting: then `O=S(=O)(O)c1ccc(Cl)cc1`, with -14.3%. Take `CN(C)CCCCl`: the “activity, positive = activation” value was 0.555%. Consider `CCCCCCCCCCCC`, for which the “activity, positive = activation” value is 15.7%. Turning to `O=CC(=O)c1ccccc1`, the Potency was 68.7 µM (active). With `On1nnc2ccccc21`, the “activity, positive = activation” value is 1.74%.
